HP1b binding inh = inhibitors of HP1-beta chromodomain binding to methylated histone tails; 0.56% of 390,000 active; AlphaScreen HP1-beta / biotin-H3K9me3 peptide binding; Potency, µM (highest dose often 114 µM), for inactives: at the top dose activity change, negative = inhibition, actives largely listed as inhibitors; note: nearly all actives have a fitted effect of over 70% in size
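Compound inhibition of the preformed complex between 50 nM HP1-beta and 50 nM biotinylated H3K9me3 peptide was read by AlphaScreen. Buffer was PBS pH 7.4 with 0.01% Tween-20. Incubations ran 30 min at room temperature, with 10 ug/mL donor/acceptor beads.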
L3MBTL1 inh = L3MBTL1 (human) inhibition; Q9Y468; AlphaScreen L3MBTL1–H3K9me1 peptide binding; Potency, µM (top dose mostly 57.1 µM), for inactives: top-dose activity, negative = inhibition, usual class: inhibitors; 0.66% of 230,000 active; note: % is set by controls: 0 for no effect and ±100 for the full control effect; nearly all actives have a fitted effect of over 60% in size
Target sequence (Q9Y468 whole entry, looked up): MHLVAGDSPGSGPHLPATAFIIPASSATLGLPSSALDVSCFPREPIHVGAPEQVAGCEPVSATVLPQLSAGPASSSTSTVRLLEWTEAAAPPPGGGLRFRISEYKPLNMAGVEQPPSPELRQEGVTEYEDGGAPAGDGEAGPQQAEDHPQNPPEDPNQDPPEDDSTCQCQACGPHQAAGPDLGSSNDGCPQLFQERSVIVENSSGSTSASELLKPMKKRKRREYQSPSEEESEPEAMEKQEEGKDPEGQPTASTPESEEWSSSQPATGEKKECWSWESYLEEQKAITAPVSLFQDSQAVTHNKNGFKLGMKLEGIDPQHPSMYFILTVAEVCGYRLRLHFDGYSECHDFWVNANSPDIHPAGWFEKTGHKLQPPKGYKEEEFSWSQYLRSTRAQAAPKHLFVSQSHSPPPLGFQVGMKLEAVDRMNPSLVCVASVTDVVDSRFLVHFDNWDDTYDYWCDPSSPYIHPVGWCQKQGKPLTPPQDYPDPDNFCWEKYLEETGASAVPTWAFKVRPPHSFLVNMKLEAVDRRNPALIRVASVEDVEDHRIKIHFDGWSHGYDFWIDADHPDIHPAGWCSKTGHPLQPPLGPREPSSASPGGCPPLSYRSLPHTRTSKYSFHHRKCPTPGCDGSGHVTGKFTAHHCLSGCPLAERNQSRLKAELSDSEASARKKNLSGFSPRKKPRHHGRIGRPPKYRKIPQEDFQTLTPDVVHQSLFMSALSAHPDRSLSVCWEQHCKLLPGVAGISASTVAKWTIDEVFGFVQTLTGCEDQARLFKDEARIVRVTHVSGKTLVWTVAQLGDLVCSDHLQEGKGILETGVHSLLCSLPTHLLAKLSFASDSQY
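Read-out is AlphaScreen signal from streptavidin donor and nickel chelate acceptor beads (10 ug/mL final each) bridging L3MBTL1 (50 nM) and biotinylated K9-monomethylated H3(1-15) peptide (75 nM), after 30 min compound exposure at room temperature.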
G9a inh = blocks human histone lysine methyltransferase G9a. Q96KQ7. 8.8% of 350,000 active. Potency, µM (series often up to 102 µM), for inactives: top-dose activity, negative = inhibition, hits mostly inhibitors. AID 504332. G9a H3K9 monomethylation, AlphaScreen, 2 h; note: % is set by controls: 0 for no effect and ±100 for the full control effect; nearly all actives have a fitted effect of over 75% in size
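Enzyme 20 nM + cpd, 15 min RT; add b-H3K9 pep 500 nM / SAM 20 uM; 2 h RT; anti-H3K9me1 Ab 0.5 ug/mL + SA donor / anti-rabbit acceptor beads 20 ug/mL each, 10 min; AlphaScreen read.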
Sfp PPTase inh = inhibitors of Bacillus subtilis Sfp phosphopantetheinyl transferase | Biochemical Sfp PPTase activity, qHTS | Q9F4F7 | Potency, µM, for inactives: largest response in the series, negative = inhibition, usual class: inhibitors | 3.5% of 310,000 active;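 note: the enzyme is Sfp with the accession as filed and its product quenches rhodamine fluorescence; 0% = enzyme reaction without inhibitor and -100% = no enzyme wells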
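Step 1, compound plus 15 nM Sfp-PPTase, 15 min, room temperature. Step 2, add rhodamine-CoA (5 uM) and BHQ-2-YbbR (12.5 uM). Step 3, read 525/598 nm fluorescence at 0 and 30 min.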
BAZ2B block = BAZ2B (human) inhibition; AlphaScreen BAZ2B-H3K14Ac peptide displacement; Q9UIF8; 4.4% of 360,000 active; Potency, µM (highest dose often 114 µM), inactives show at the highest dose activity change, negative = inhibition, actives largely listed as inhibitors; AID 504333; note: % is set by controls: 0 for no effect and ±100 for the full control effect; nearly all actives have a fitted effect of over 60% in size
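AlphaScreen displacement: compounds (up to 110uM) incubated 30 min at room temperature with a preformed 50 nM BAZ2B/50 nM biotinylated H3K14Ac peptide complex in PBS pH 7.4 with Tween-20. Donor and acceptor beads at 10 ug/mL final added, 20 min light-protected before reading.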
JMJD2A Tudor = inhibitors of human JMJD2A Tudor domain. AID 504339. 4.4% of 390,000 active. Potency, µM (series often up to 114 µM), for inactives: at the top dose activity change, negative = inhibition, hits mostly inhibitors. O75164. AlphaScreen JMJD2A-Tudor / H3K4me3 peptide binding; note: % is set by controls: 0 for no effect and ±100 for the full control effect; nearly all actives have a fitted effect of over 50% in size
Starred values were filed as active, the others as inactive; ? = inconclusive; . = not tested or not shown; ! = a repeat was not active; [ ] = dose if it differs, or a comment. Rows were chosen to be rich in hits. Some 12% of all compounds tested hit in one or more screens of this group. Calls come from the whole dose curve; as a rule, active = well fitted curve in the direction sought with a large enough effect; inconclusive = small, poorly fitted or top-dose-only effect, or another doubt; inactive = no such curve, though single readings can be large; an effect the other way counts as inactive or inconclusive. Potency is the fitted concentration of half-maximal effect.

SMILES	HP1b binding inh	L3MBTL1 inh	G9a inh	Sfp PPTase inh	BAZ2B block	JMJD2A Tudor
S=c1[nH]nc(COc2ccccc2)n1/N=C/c1ccc(Cl)cc1	-6%	.	7.1µM*	-28%	-17%	-31%
COc1ccccc1C(=O)C1CCCN(C(=O)c2ccccc2Cl)C1 (centres undefined)	31%	.	-9%	4%	4%	4%
COc1ccc(NC(=S)NCc2cccn2C)cc1	-21%	-20%	50µM*	?	35µM*	-31%
Cc1ccc(CNC(=O)CCc2c(C)nc3nc(C)nn3c2C)cc1	36%	.	8%[59 µM]	.	6%	-12%
COc1ccccc1CN1CCN(Cc2ccco2)CC1	?	.	45µM*	?	25µM*	4µM*
COc1ccc(CN2CCC(C(=O)N(C)CCc3ccc(OC)c(OC)c3)CC2)c(OC)c1	?	-7%	10µM*	-9%	?	7.9µM*
Cc1oc(-c2ccccc2F)nc1CS(=O)CC(=O)NC(C)C (centres undefined)	25%	.	?	.	-21%	-16%
O=C(c1ccccc1)c1nn(-c2ccccc2)c2nnc(Cc3ccccc3)c(=O)n12	8%	-16%	10µM*	1%	-25%	?
COCCCNc1nc2c(-c3cccc(Br)c3)nnn2c2ccccc12	48%	.	4%[59 µM]	.	12%	4%
c1ccn2c(SCc3ccc4c(c3)OCCO4)nnc2c1	32%	1%	56µM*	?	?	-6%
O=C(O)c1cc(S(=O)(=O)Nc2ccccc2Cc2ccccc2)ccc1Cl	17%	.	-16%	30%	-1%	-14%
CC(C)C[C@@H](CC(=O)N[C@H](CC(=O)N[C@@H]1CCCC[C@H]1C(=O)N[C@H](CC(=O)N[C@@H](CCC(=O)O)CC(=O)O)Cc1ccccc1)C(C)C)NC(=O)[C@@H]1CCCC[C@H]1N	.	.	.	14%	.	.
CCOc1ccccc1Nc1sc(C(=O)c2ccccc2)c(N)c1C(=O)Nc1ccccc1	-4%	.	11µM*	.	?	?
CCOc1ccc(-n2nnnc2SCC(=O)c2ccccc2)cc1	55%	7%	-4%	1%	6%	4%
Fc1ccc(-c2csc(NC3=NCCC3)n2)cc1	21%	-11%	?	-18%	.	-20%
C=CCn1cccc(C(=O)Nc2cc(OC)c(OC)c(OC)c2)c1=O	-11%	-4%	-5%	15%	-10%	32µM*
COc1cc(OC)nc(Oc2ccccc2/C=N/O)n1	12%	.	.	.	.	45µM*
N#CC1=C(N)NC(SCC(=O)c2ccc(Br)cc2)=C(C#N)C12CCCCC2	?	-19%	40µM*	5%	?	?
O=C(CCCN1C(=O)/C(=C/c2cccs2)SC1=S)NNC(=O)c1ccccc1O	23%	?	19%[59 µM]	21%	56µM*	-18%
CN1CCN(C(=S)C(=O)NCc2ccccc2)CC1	18%	-4%	6%	5%	-9%	-21%
CC1=C(CC(=O)O)c2cc(F)ccc2/C1=C\c1ccc(S(C)=O)cc1 (centres undefined)	27%	.	8.4µM*!	79µM*!	0%	-32%
O=C(CCc1ccc(O)cc1)c1c(O)cc(O)cc1O	36%	.	22%[59 µM]	50µM*!	4%	-18%
CC(=O)Oc1ccc(/C=C2/SC(=S)N(Cc3ccccc3)C2=O)cc1	?	.	?	8%	3.5µM*	?
CCC(C)(C)n1nnnc1C(c1ccc(OC)c(OC)c1)N1CCN(c2ccc(OC)cc2)CC1 (centres undefined)	-19%	-6%	11µM*	18%	50µM*	28µM*
CCOC(=O)C(C)/C(C)=N/NC(N)=S (centres undefined)	38%	1%	?	40µM*	1%	-12%[57.1 µM]
SMILES	HP1b binding inh	L3MBTL1 inh	G9a inh	Sfp PPTase inh	BAZ2B block	JMJD2A Tudor
CCSC1=N/C(=C\c2ccc(-c3ccccc3[N+](=O)[O-])o2)C(=O)S1	10µM*	-26%	46%[0.501 µM]	?	7.9µM*	?
CCCC(=O)Nc1ccc2c(c1)nc(CN1CCN(C(C)=O)CC1)n2C	29%	-3%	50µM*	-1%	1%[57.1 µM]	10%
C=Cc1ccc(Cn2c(C(=O)O)c(CNC3CCCCC3)c3ccc(OC)cc32)cc1	9%	.	-30%[59 µM]	.	?	-33%
CC(C)(C)c1ccc(C(=O)CCCSC2=C(C#N)C(c3ccco3)C3=C(CCCC3=O)N2)cc1 (centres undefined)	11%	8%	?	50µM*	0%	?
Cc1cccn2c(=O)c(/C=C(\C#N)C(N)=O)c(N3CCN(c4cccc(Cl)c4)CC3)nc12	-11%	.	22µM*	-11%	-34%	?
O=C(O)c1ccc(NC(=S)NC(=O)c2cccc(COc3ccccc3)c2)cc1	-1%	-17%	28µM*	50µM*	-38%	-24%
Cc1ccc(-c2nn(-c3ccccc3)cc2/C=N/n2c(-c3cccs3)n[nH]c2=S)cc1	-18%	.	?	3%	-34%	?
NS(=O)(=O)c1nn2cc(-c3ccccc3)nc2s1	.	.	.	6%	.	.
Cc1ccc(C)c(NC(=O)C2CCCN(S(=O)(=O)c3cccc4nsnc34)C2)c1 (centres undefined)	19%	.	-7%[59 µM]	.	.	-9%
Cc1cc2nc(CS)[nH]c2cc1C	12%	.	10µM*	40µM*	-13%	-20%
O=S(=O)(CCc1ccccc1)c1nnnn1-c1ccc(F)cc1Br	.	.	.	0%	.	.
COc1cccc(C=NN2CCCCCC2)c1OC	?	.	.	.	.	56µM*
Cc1cccc(NC(=S)N(CCCN2CCCC2)Cc2cccn2Cc2ccc(Cl)cc2)c1	-15%	.	45µM*	-7%	?	?
C#CCOCCOCCOCCNc1nc(N2CCN(C(=O)CCCCCCCCCCNC(=O)[C@@H](CCSC)n3cc(CCO)nn3)CC2)nc(N2CCN(C(=O)CCCCCCCCCCNC(=O)[C@H](CCC(=O)O)n3cc(CCCCCN)nn3)CC2)n1	7%	-3%	-11%[2.33 µM]	.	-12%	-36%
Cc1ccccc1NC(=O)c1ccc(F)c(S(=O)(=O)N2CCN(c3ccccc3F)CC2)c1	29%	.	5%[59 µM]	.	-2%	-8%
Cc1[nH][nH]c(=O)c1N=Nc1ccccc1C#N	.	.	45µM*	?	?	.
CCc1nn(CC(=O)N2CCN(c3cccc(Cl)c3)CC2)c(=O)c2cc3sccc3n12	32%	.	1%[59 µM]	.	-2%	5%
Cc1ccc(Cl)cc1N1CCN(c2ncnc3onc(C)c23)CC1	12%	.	-4%[59 µM]	.	-1%[57.1 µM]	-9%
COc1ccc(C2C(C#N)=C(N)Oc3n[nH]c(C)c32)cc1Cn1cc([N+](=O)[O-])cn1 (centres undefined)	12%	0%	.	8%	-11%	-28%

Bioassay records as filed in PubChem BioAssay.
